Hit rate of the full screen: of about 2,200 compounds, about 1,200 (55%) were called active. Cut-off not given; nearly all actives show IC50 up to about 92 µM. So high a share suggests a set chosen from earlier hits. The list shows a part of the results.
experiment: counter assay for TAg ATPase ADP read-out – biochemical, ADP-Hunter, fluorescence, counter-screen (AID 2501); conditions: series mostly up to 100 µM;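 further: purified T antigen ATPase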

SMILES	IC50
O=C(C1=C[C@@H](c2ccc(Br)cc2)C[C@@H](OCCCCO)O1)N1CCOCC1	inactive
CCOc1ccccc1N1CSC2=C(C#N)C(c3c(OC)ccc4ccccc34)CC(=O)N2C1 (stereo not drawn)	81.2 µM (active)
Oc1ccc2ccccc2c1C=Nc1ccc(N2CCOCC2)cc1	2.74 µM (active)
CC(C)(C)NC(=O)COC(=O)c1cc(F)c(F)cc1Cl	inactive
O=C(Nc1ccc(Cl)c(Cl)c1)Oc1ccc(NC(=O)c2ccco2)cc1	23.2 µM (active)
C=CCn1c(SCC(=O)NCC2CCCO2)nc2scc(-c3ccco3)c2c1=O (stereo not drawn)	inactive
Oc1ccc(/C=N/Nc2ccc(C(F)(F)F)cn2)cc1O	5.59 µM (active)
CN1CCc2cccc3c2[C@H]1Cc1ccc(O)c(O)c1-3	inactive
CN(C)CCNC(=O)C(=O)Nc1ccc2c(c1)N(S(=O)(=O)c1cccs1)CCC2	inactive
C/C(CC(=O)Nc1ccc(N(C)C)cc1)=N\NC(=O)c1ccncc1	7.2 µM (active)
O=C(N/N=C/c1ccc(O)c(O)c1)C1CC1	4.15 µM (active)
CCCCn1c(-c2cccc3ccccc23)nc2cc3[nH]c(=O)c(C(C)C)nc3cc21	inactive
O=C(NN1C(=O)/C(=C/c2cc([N+](=O)[O-])ccc2O)SC1=S)c1ccccc1O	inactive
Cc1nc(-c2ccc(O)c(O)c2)cs1	6.64 µM (active)
COc1cc(/C=N/Nc2nncn2/N=C/c2ccc(O)c(OC)c2)ccc1O	4.48 µM (active)
COc1ccc(N2CSC3=C(C#N)C(c4cccs4)CC(=O)N3C2)cc1 (stereo not drawn)	7.88 µM (active)
O=C(/C=C/c1cccc(Cl)c1)c1ccc([N+](=O)[O-])o1	inactive
COc1ccc(-c2cc(=Nc3c(C)n(C)n(-c4ccccc4)c3=O)c3ccccc3o2)cc1	inactive
CCn1c(SCC(=O)c2ccc(O)c(O)c2)nnc1-c1ccc(C)cc1	6.52 µM (active)
COc1ccc(C2=CC3=C(Br)C(=O)C(C)(OC(=O)c4cccs4)C(=O)C3=CO2)cc1 (stereo not drawn)	inactive
COc1ccccc1Nc1nc(C)cs1	inactive
CCOCCCn1c(SCC(=O)Nc2cc(OC)ccc2OC)nc2ccccc2c1=O	inactive

SMILES	IC50
CN(CC(=O)Nc1ccccc1Br)C(=O)c1cc(S(=O)(=O)N(C)C)ccc1N1CCCC1	inactive
CC(=O)Nc1ccc(S(=O)(=O)Nc2nc3ccccc3nc2Nc2ccc(N)cc2)cc1	5.8 µM (active)
COc1cc(/C=N/NC(=O)C(C)n2nnc3ccccc32)ccc1O (stereo not drawn)	3.07 µM (active)
COc1cc(SC)ccc1C(=O)N1CCN(c2ccc(O)cc2)CC1	5.86 µM (active)
COc1ccc(N2CCC(CNC(=S)Nc3c(C)cccc3C)C2)cc1 (stereo not drawn)	7.45 µM (active)
COc1cc(/C=N/NC2=NCCCCC2)ccc1O	4.15 µM (active)
Cn1cccc1/C=N/N1CCN(Cc2ccccc2)CC1	21 µM (active)
OCC1CCCN(C(=S)Nc2ccc(Nc3ccccc3)cc2)C1 (stereo not drawn)	3.07 µM (active)
Cc1ccc(NC(=O)COc2ccc(C3SCCS3)cc2)cc1	inactive
C/C(=N/NC(N)=S)c1cc2ccc(O)cc2oc1=O	25.3 µM (active)
COc1cc(/C=N/n2cnnc2)ccc1OC(=O)c1ccncc1	5.68 µM (active)
COc1cc(/C=N\NC(=O)c2c(C)nc3cc(C)ccn23)ccc1O	4.52 µM (active)
CN1CCN(CC(=O)Nc2c(C#N)cnn2-c2ccccc2)CC1	inactive
COc1cc(/C=C2\C(=O)ON=C2c2ccc(Cl)cc2)ccc1O	18.5 µM (active)
O=C(NCc1ccco1)/C(=C/c1ccc(C(F)(F)F)cc1)c1nc2ccccc2[nH]1	inactive
C#CCOCCOCCOCCNc1nc(N2CCN(C(=O)CCCCCCCCCCNC(=O)[C@H]([C@@H](C)CC)n3cc(CCCCN=C(N)N)nn3)CC2)nc(N2CCN(C(=O)CCCCCCCCCCNC(=O)[C@H](CCCN=C(N)N)n3cc(C[C@@H](C)CC)nn3)CC2)n1	inactive
CCOC(=O)Cn1c(=O)oc2cc(S(=O)(=O)NCCC(C)C)ccc21	inactive
C=CCn1c(SCC(C)=O)nc2scc(-c3ccco3)c2c1=O	inactive
Oc1ccc2c(c1)oc1cc(O)ccc12	4.05 µM (active)
NS(=O)(=O)c1ccc(N=Nc2c[nH]c(=O)c(O)c2)cc1	7.75 µM (active)
Cc1n[nH]c(=O)nc1Nc1ccc(O)cc1	2.48 µM (active)
CC(=O)O[C@H]1C[C@@]2(C)[C@@H](C[C@@H](O)[C@H]3[C@@]4(C)CC[C@@H](O)[C@@H](C)C4CC[C@@]32C)/C1=C(\CCC=C(C)C)C(=O)O (stereo partly drawn)	inactive

SMILES	IC50
CC1=C(C#N)C(=O)N(C2CCS(=O)(=O)C2)C(=O)/C1=C\c1ccco1 (stereo not drawn)	82 µM (active)
C=CCc1ccc(OCCN2CCc3ccccc3C2)c(OC)c1	inactive
CC(c1ccncn1)N(C)Cc1nc(Cc2ccccc2F)no1 (stereo not drawn)	inactive
COc1cc(OC)c(C2CC(=O)N3CN(c4ccccc4C)CSC3=C2C#N)cc1OC (stereo not drawn)	inactive
Cc1ccc(-n2c(=O)c3c4c(sc3n3c(=S)[nH]nc23)CCC4)cc1	14.2 µM (active)
CCN(CC)c1ccc(/C=N/N2CCOCC2)cc1	4.08 µM (active)
COc1ccc(C(=O)N2CCN(C(=O)C3COc4ccccc4O3)CC2)cc1 (stereo not drawn)	inactive
C/C(Cl)=C\Cn1c(N2CCCC2)nc2c1c(=O)[nH]c(=O)n2C	inactive
COc1cc(/C=C/C(=O)OCC(=O)Nc2ccc(S(N)(=O)=O)cc2)ccc1O	12.2 µM (active)
O=[N+]([O-])c1ccc(C2(O)CN(c3ccccc3)C3=[N+]2CCS3)cc1 (stereo not drawn)	inactive
Cc1ccc(C2=NOC(=O)/C2=C\c2ccc(C)o2)cc1	inactive
O=[N+]([O-])c1ccc(S(=O)(=O)N2CCSC2c2ccco2)cc1 (stereo not drawn)	inactive
CN1CCc2[nH]c3ccc(C(=O)NN)cc3c2C1	inactive
CC(C)(C)c1nnc(NC(=O)CN2C(=O)C3C4C=CC(C4)C3C2=O)s1 (stereo not drawn)	inactive
CC1CCCN(Cc2nc(Cc3ccccc3Cl)no2)C1 (stereo not drawn)	inactive
O=C(Nc1ccc(O)cc1)C1CCCO1 (stereo not drawn)	5.34 µM (active)
CCC1CCCCN1S(=O)(=O)c1ccc(NC(=O)c2nc(S(C)(=O)=O)ncc2Cl)cc1 (stereo not drawn)	inactive
CCOc1cc(/C=N/n2cnnc2)ccc1O	6.86 µM (active)
Oc1ccc(O)cc1	7.46 µM (active)
O=c1[nH]ncc(N/N=C\c2ccc(O)cc2O)c1Cl	6.23 µM (active)
Oc1ccc(-c2nc(-c3ccc(O)c(O)c3)cs2)cc1	17.4 µM (active)
COc1cc(-c2cc(=O)c3ccccc3o2)ccc1O	3.14 µM (active)

SMILES	IC50
Cc1cc(N/N=C/c2ccc(O)cc2O)nc(N2CCOCC2)n1	22.7 µM (active)
COc1ccc(C2CC(=O)C(C(c3ccc(O)cc3)C3C(=O)CC(c4ccc(OC)cc4)CC3=O)C(=O)C2)cc1 (stereo not drawn)	inactive
COc1ccc(NC2CCCN(C(=O)c3ccncc3)C2)cc1 (stereo not drawn)	12 µM (active)
Cc1oc2c(O)c(O)ccc2c(=O)c1-c1cnn(-c2ccccc2)c1	9.31 µM (active)
O=C(CSc1nc2ccccc2n1CCc1ccccc1)c1ccc(O)c(O)c1	43.4 µM (active)
CC(=O)NCCc1c[nH]c2ccc(O)cc12	7 µM (active)
Cn1ncc2nnn(-c3ccccc3)c(=O)c21	inactive
CCCSC1=N/C(=C\C=C\c2ccco2)C(=O)S1	inactive
CCOC(=O)c1ccc(S(=O)(=O)Nc2nc3cc(S(=O)(=O)NC4=NCCCCC4)ccc3s2)cc1	inactive
CCOc1ccccc1NC(=O)NC(C)c1ccncc1 (stereo not drawn)	inactive
O=C(CCS(=O)(=O)c1ccc(Cl)cc1)Oc1ccc2c(c1)OCO2	78 µM (active)
CC(C)N1CN(c2ccccc2)C(=S)N(c2ccccc2)C1	inactive
O=S(=O)(c1ccc(NC(=S)N2CCN(c3ccc(O)cc3)CC2)cc1)N1CCOCC1	4.49 µM (active)
COc1ccc(NCN2C(=O)C3C4C=CC(C4)C3C2=O)cc1 (stereo not drawn)	11.4 µM (active)
Cc1ccccc1CN(C)C(=O)COC(=O)CSc1ccc([N+](=O)[O-])cc1	inactive
CN(C)c1ccc(NC(=O)Cn2ncn3c(cc4ccccc43)c2=O)cc1	10.4 µM (active)
COc1ccc(Nc2nc(-c3ccc4c(c3)NC(=O)CO4)cs2)cc1	inactive
COc1ccc(NC2CCCN(C(=O)c3cccc(C(F)(F)F)c3)C2)cc1OC (stereo not drawn)	12 µM (active)
CC(=O)Nc1ccc(NC(=O)C(C)N2CCN(S(=O)(=O)c3ccc(C)cc3)CC2)cc1 (stereo not drawn)	inactive
COCCCNc1nnc(Cc2ccc(Cl)cc2)c(=O)[nH]1	inactive
COc1ccc(/C=N/NC(=O)CCc2n[nH]c(=O)[nH]c2=O)cc1O	7.94 µM (active)
CC1=C(C#N)c2nc(N)c(C#N)c(C)c2/C1=C\c1ccc(OCC(=O)O)c(Cl)c1	95.7 µM (active)

SMILES	IC50
O=C(c1ccc(Cl)cc1)C1CCCN(C(=O)c2csnn2)C1 (stereo not drawn)	inactive
O=C(NC(=S)Nc1cccc(S(=O)(=O)NC2=NCCC2)c1)c1cc(-c2ccco2)nc2ccccc12	inactive
COc1cc(/C=N\NC(=O)CC(=O)NCCc2ccccc2)ccc1O	3.22 µM (active)
N#C/C(=C\c1ccccc1OCc1ccc(C(=O)O)cc1)C(=O)Nc1ccc(O)cc1	5.71 µM (active)
COc1cc(/C=C2/C(=O)NN(c3ccc(Cl)c(Cl)c3)C2=O)cc([N+](=O)[O-])c1O	14.6 µM (active)
CCOc1ccc(/C=C(\C#N)C(=O)NC2CC2)c(OCC)c1	inactive
CC(C)CN(C)C(=O)CCc1nnc(Cc2cccc(C(F)(F)F)c2)o1	inactive
O=C(C1CCCN(S(=O)(=O)c2cccc3nonc23)C1)N1CCN(c2ccccc2)CC1 (stereo not drawn)	inactive
CCOc1ccc(NC(=O)c2nnn(CC(=O)Nc3ccccc3OC)c2N)cc1	inactive
CSC1=NSC2=NC(=O)/C(=C\c3coc4ccccc4c3=O)C(=N)N12	inactive
O=C1CC(c2ccccc2)c2cccc(F)c21 (stereo not drawn)	inactive
Cc1occc1-c1nnc(SCC(=O)c2ccccc2)n1CC1CCCO1 (stereo not drawn)	inactive
O=C(CCC(=O)N1CCN(c2ccccc2F)CC1)N1CCN(c2ccccc2)CC1	inactive
COc1ccc(CC(O)COS(N)(=O)=O)cc1 (stereo not drawn)	inactive
Nc1c(O)cccc1C(=O)O	7.18 µM (active)
O=C1CNC(=S)N1CCc1ccc(O)c(O)c1	10.7 µM (active)
O=C(O)CCNc1ccc(NCCC(=O)O)c2c1C(=O)c1ccccc1C2=O	7.52 µM (active)
COc1cc(SC#N)ccc1N=Cc1c(C)[nH]n(-c2ccc(C)cc2C)c1=O	inactive
CNC(=O)c1ccc(-c2sc3nc(N4CCOCC4)c4c(c3c2N)CCCC4)o1	14.8 µM (active)
COc1ccc(NC(=S)N/N=C/c2ccc(F)c(F)c2)cc1	23.4 µM (active)
